Measured values: PubChem BioAssay (Tox21)
Records with an inconclusive call do not appear. Unmarked numbers belong to inactive results. Calls of active or inactive are those of the source. Calls follow the shape of the dose curve; as a rule, active = well fitted activation curve with a large enough effect in the repeat runs; inconclusive = weak or mixed curves; inactive = no such curve, though single readings can be large or run the other way.

Biological target: Nuclear receptor subfamily 1 group I member 2 (Homo sapiens) (UniProt O75469)
Sequence (O75469 whole entry, looked up): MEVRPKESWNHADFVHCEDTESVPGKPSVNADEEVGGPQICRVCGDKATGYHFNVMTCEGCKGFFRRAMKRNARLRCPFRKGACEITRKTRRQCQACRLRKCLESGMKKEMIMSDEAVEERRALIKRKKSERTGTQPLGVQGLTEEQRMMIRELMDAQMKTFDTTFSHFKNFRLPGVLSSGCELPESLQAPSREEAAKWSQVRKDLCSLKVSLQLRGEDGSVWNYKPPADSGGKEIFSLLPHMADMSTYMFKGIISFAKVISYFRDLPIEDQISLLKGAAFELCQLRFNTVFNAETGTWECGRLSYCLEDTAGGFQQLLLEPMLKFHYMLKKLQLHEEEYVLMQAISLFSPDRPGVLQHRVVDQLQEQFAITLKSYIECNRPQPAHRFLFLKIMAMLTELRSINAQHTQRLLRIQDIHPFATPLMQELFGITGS
Assay: Human pregnane X receptor (PXR) small molecule agonists, qHTS assay (AID 1346982); also: nearly all actives have a fitted effect of over 35% in size
Settings: PXR-Luc HepG2, CYP3A4 luciferase reporter, 24 h; series mostly up to 92.4 µM; activation: at the top concentration
Text: National Center for Advancing Translational Sciences [NCATS]
NIH Chemical Genomics Center [NCGC]
U.S. Environmental Protection Agency [EPA]
National Institutes of Environmental Health Sciences [NIEHS]
National Toxicology Program [NTP]
The human pregnane X receptor (hPXR) regulates the expression of several drug metabolizing enzymes and induction of these proteins is a major mechanism for developing drug resistance in cancer. One such key enzyme catalyzing the drug metabolism is cytochrome P450 3A4 (CYP3A4). Changes in CYP3A4 expression affect drug metabolism, thereby reducing the therapeutic efficacy and altering toxicological response to a drug and which finally causes adverse drug interaction. To screen Tox21 libraries for compounds that activate hPXR-mediated CYP3A4 gene expression, PXR-Luc HepG2 cells were used.
PXR-Luc HepG2 cells were dispensed at 2,000 per well in 5uL of assay medium containing 5% charcoal-stripped FBS into white solid bottom 1536-well plates (Corning Life Sciences, Corning, NY) using a Multidrop Combi (Thermo Scientific, Waltham, MA) dispenser. The assay plates were incubated at 37 C and 5% CO2 for 5hr, and then 23nL of compounds dissolved in DMSO and positive control were transferred using a Pintool station (Wako, San Diego, CA). The assay plates were incubated at 37C and 5% CO2 for 24hr. For luciferase read, 4uL of ONE-Glo reagent (Promega Corporation, Madison, WI) was added to each well of the assay plates using Flying Reagent Dispenser (FRD, Aurora Discovery, San Diego, CA) and incubated the assay plates at room temperature for 30min. The luminescence signal was quantified using a ViewLux plate reader (Perkin Elmer, Shelton, CT).
% is scaled to controls: 0 for no effect and ±100 for the full control effect; potency is read from the fitted curve at half-maximal effect.

SMILES | activation | Potency
CCC(C=O)CC | -0.328% | 
O=S(=O)(O)c1ccc2cc(O)c(S(=O)(=O)O)cc2c1 | 3.75% | 
On1nnc2ccccc21 | 10.1% | 
CC(C)c1ccc2cc(C(C)C)ccc2c1 |  | 61.1 µM (active)
Cc1ccc2ccc(Cl)cc2n1 | 2.61% [at 42.5 µM] | 
OCCN(CCO)c1cccc(Cl)c1 | 16.1% | 
CCOC(=O)[C@H](CCc1ccccc1)N[C@@H](C)C(=O)N1C(=O)N(C)C[C@H]1C(=O)O | -11% [at 42.5 µM] | 
O=C(O)C(=O)Cc1ccccc1 | 12.8% | 
COc1cc(NS(=O)(=O)c2ccc(N)cc2)nc(OC)n1 | -0.609% [at 42.5 µM] | 
NNc1nnc(NN)c2ccccc12 | 23.3% [at 42.5 µM] | 
CC(C)C(=O)OCCc1ccccc1 | -9.38% | 
COCCOCCOCCOCCO | -3.64% | 
CN(C)c1ccc(C=O)cc1 | 4.36% | 
C#CC(C)N(C)C(=O)Nc1ccc(Cl)cc1 (stereo not given) |  | 61.1 µM (active)
O=C(c1ccc(O)cc1)c1ccc(O)c(O)c1O |  | 13.7 µM (active)
CC(C)CCCCOC(=O)c1ccccc1C(=O)OCCCCC(C)C | 8.35% | 
COc1ccc(-c2cc(=O)c3c(O)cc(O[C@@H]4O[C@H](CO[C@@H]5O[C@@H](C)[C@H](O)[C@@H](O)[C@H]5O)[C@@H](O)[C@H](O)[C@H]4O)cc3o2)cc1O | 9.95% [at 42.5 µM] | 
O=C(OCc1ccccc1)C(=O)OCc1ccccc1 | -5.68% | 
C=CC(OCC)OCC | 12.2% | 
C=COCCOCCOCCOC=C | 8.17% | 

SMILES | activation | Potency
CCCN1C[C@H](CSC)C[C@@H]2c3cccc4[nH]cc(c34)C[C@H]21 | 6.89% [at 42.5 µM] | 
C[C@@H]1O[C@@H](O[C@@H]2[C@@H](O)[C@H](OCCc3ccc(O)c(O)c3)O[C@H](CO[C@@H]3O[C@H](CO)[C@@H](O)[C@H](O)[C@H]3O)[C@H]2OC(=O)/C=C/c2ccc(O)c(O)c2)[C@H](O)[C@H](O)[C@H]1O | 3.99% | 
CCC(CC)CO | 1.62% | 
OCCCCC(O)CO (stereo not given) | -1.48% | 
Cc1cc2cc3c(C)cc(=O)oc3c(C)c2o1 |  | 5.96 µM (active)
CC(C)(C)NC(N)=O | 1.24% | 
CCCCCCCCC(=O)Cl | 5.16% | 
CC(=O)c1ccc2c(c1)Cc1ccccc1-2 |  | 54.5 µM (active)
C=C(C)C(=O)OCc1ccccc1 | 12.7% | 
CC(=O)/C=C/C1C(C)=CCC(C)C1(C)C (stereo not given) |  | 19.3 µM (active)
CNS(=O)(=O)CCc1ccc2[nH]cc(C3CCN(C)CC3)c2c1 | 9.78% [at 42.5 µM] | 
Cc1ccccc1C(=O)Nc1ccc(C(=O)N2CCCC(N(C)C)c3ccccc32)cc1 (stereo not given) |  | 0.298 µM (active)
CC(N)C(=O)OC(C)(C)Cc1ccc(Cl)cc1 (stereo not given) | 6.56% [at 42.5 µM] | 
CCCCCCCCCCl | 3.5% | 
Cc1ccc2c(c1)OCC(=O)CO2 | 4.8% | 
COc1ccc2c(c1OC)C(=O)O[C@@H]2[C@H]1c2c(cc3c(c2OC)OCO3)CCN1C |  | 11.9 µM (active)
O=C(O)CCSSCCC(=O)O | -29.8% | 
CC(S)C(=O)NCC(=O)O (stereo not given) | -12.5% [at 42.5 µM] | 
C=C(C)C(=O)OCCOP(=O)(O)OCCOC(=O)C(=C)C | 15.1% | 
ClCCCl | 0.623% | 
